High-throughput results: PubChem BioAssay, National Center for Advancing Translational Sciences (NCATS)
DT40 TDP1 no CPT: qHTS for Inhibitors of human tyrosyl-DNA phosphodiesterase 1 (TDP1): qHTS in cells in absence of CPT; DT40 Tdp1-/- hTDP1 cells, no CPT, ATP luminescence, 48 h; Potency, µM (highest dose often 46.2 µM), usual class: inhibitors; hit rate 15% among 420,000; further: nearly all actives have a fitted effect of over 55% in size
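No-CPT arm: Tdp1-/-;hTDP1 DT40 cells (400/well) plus compounds, incubated ≥48 hr at 37 °C. Readout CellTiter-Glo luminescence.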
Six1-Eya2 blk: inhibitors of human Six1/Eya2 interaction. Q15475+O00167. AlphaScreen GST-Six1/His-Eya2 binding, biochemical; active compounds read low. activity change, % (test concentration not listed). hit rate 0.56% among 360,000; in the data active means activity change below about -65%; inconclusive means mostly about -30% to -63%
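Compounds are tested against tagged Six1 and Eya2 proteins bridged by glutathione donor and nickel acceptor beads; after a one-hour incubation at 37 °C without light, AlphaScreen emission is recorded.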
TDP1 cell CPT: DT40-hTDP1 cell growth loss with CPT. Potency, µM (doses to about 46.2 µM), usual class: inhibitors. hit rate 12% among 420,000. chicken DT40 Tdp1-/-;hTDP1 cells + 20 nM CPT, ATP luminescence, 48 h; further: nearly all actives have a fitted effect of over 55% in size
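Chicken DT40 Tdp1-/- cells complemented with human TDP1, 400 cells/well, exposed to compounds plus 20 nM camptothecin for at least 48 h at 37 C; viability read as ATP content by CellTiter-Glo luminescence.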
TDP1 block: TDP1 (human) enzyme inhibition. Q9NUW8. recombinant TDP1, AlphaScreen DNA substrate cleavage. Potency, µM (highest dose often 130 µM), hits mostly inhibitors. hit rate 0.28% among 350,000; further: nearly all actives have a fitted effect of over 40% in size
Target sequence (Q9NUW8 whole entry, looked up): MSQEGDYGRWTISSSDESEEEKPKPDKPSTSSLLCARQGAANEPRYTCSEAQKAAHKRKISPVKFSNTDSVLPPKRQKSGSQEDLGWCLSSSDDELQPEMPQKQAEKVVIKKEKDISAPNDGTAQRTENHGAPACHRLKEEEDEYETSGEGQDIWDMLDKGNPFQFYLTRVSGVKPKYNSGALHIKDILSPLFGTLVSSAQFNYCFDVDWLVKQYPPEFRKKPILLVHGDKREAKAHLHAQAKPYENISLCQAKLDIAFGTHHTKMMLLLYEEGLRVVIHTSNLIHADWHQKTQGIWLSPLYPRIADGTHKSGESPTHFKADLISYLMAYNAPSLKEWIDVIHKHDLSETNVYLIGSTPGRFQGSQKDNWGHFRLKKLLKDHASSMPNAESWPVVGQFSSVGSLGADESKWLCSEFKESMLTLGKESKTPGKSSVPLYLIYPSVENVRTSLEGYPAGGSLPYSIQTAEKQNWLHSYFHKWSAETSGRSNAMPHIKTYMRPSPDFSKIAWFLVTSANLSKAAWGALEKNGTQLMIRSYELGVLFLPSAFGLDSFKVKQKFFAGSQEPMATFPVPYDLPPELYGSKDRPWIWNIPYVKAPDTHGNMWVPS
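Steps: enzyme plus compound, 15 min RT; add biotin/phosphotyrosine-FITC oligonucleotide (15 nM final), react 5 min; add donor/acceptor beads (10 ug/ml final), 10 min; read AlphaScreen. Tdp1 at 1 nM final.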
IL-1B inflam inh: inflammasome signaling inhibition, IL-1 beta readout. THP-1 LPS/ATP IL-1B secretion, AlphaLISA, 16 h; active compounds read low. activity change, % at 57.5 µM. hit rate 4.7% among 360,000. AID 743279; in the data active means activity change below about -50%; inconclusive means mostly about -30% to -49%
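THP-1 cells pretreated 1 hr with compounds (up to 57.5 uM final), then stimulated with LPS (250 ng/mL final) plus ATP (1.25 mM final); secreted IL-1B measured by AlphaLISA after 16 hr, decreased signal indicating inhibition.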
CtBP-E1A blk: inhibitors of CtBP/E1A interaction. activity change, % (no concentration beside the values). hit rate 0.49% among 340,000. AlphaScreen GST-E1A/His-CtBP binding, 1536-well; active compounds read low. AID 651724; in the data active means activity change below about -65%; inconclusive means mostly about -30% to -63%
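In 5 uL wells, 23 nL compound meets equimolar GST-E1A and His-CtBP (5X stock 125 nM each) for 2 h, 37 °C. Beads (5X, 50 ug/mL) then 1 h, 37 °C, dark.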
Numbers stand for hits; i = inactive; ? = inconclusive; nt = no result shown. Rows were chosen to be rich in hits. Some 18% of all compounds tested hit in one or more screens of this group. Unless noted, the call rests on the fitted dose curve; in most records, active means well fitted curve in the direction sought with a large enough effect; inconclusive means small, poorly fitted or top-dose-only effect, or another doubt; inactive means no such curve, though single readings can be large; an effect the other way counts as inactive or inconclusive.

SMILES | DT40 TDP1 no CPT | Six1-Eya2 blk | TDP1 cell CPT | TDP1 block | IL-1B inflam inh | CtBP-E1A blk
CC1CCN(S(=O)(=O)c2cc(C(=O)N3CCN(c4cccc(Cl)c4)CC3)n(C)c2)CC1 | 18µM | nt | ? | i | nt | nt
CC(C(O)C12CC3CC(CC(C3)C1)C2)N1CCCCC1 (centres undefined) | ? | i | i | i | i | i
O=C1C2C(C(=O)N1/N=C/c1ccc(N3CCCCC3)o1)C1C=CC2C12CC2 (centres undefined) | 15µM | i | 18µM | i | i | i
O=C(OCn1nnc2ccccc2c1=O)C12CC3CC(CC(O)(C3)C1)C2 | i | i | i | i | i | i
OC(COc1cccc2ccccc12)CN1CCN(c2ccccc2Cl)CC1 (centres undefined) | ? | i | 18.4µM | i | i | nt
COC(=O)c1ccc(Cl)cc1NC(=O)NC(C)c1c(-n2cccc2)sc(C)c1C (centres undefined) | ? | nt | ? | i | nt | nt
Cc1ccc(-c2cnc(C(O)c3ccc(C)cc3)[nH]2)cc1 (centres undefined) | i | i | i | nt | i | i
CCN(CC)CCn1c2c(c(SCC(=O)Nc3nc4ccccc4s3)nc1=O)CCC2 | ? | i | i | i | -99.4 | i
C=CCn1c(=O)/c(=C/c2cc(OC)c(OC)c(OC)c2)s/c1=C(/C#N)c1nc2ccccc2n1C | 18.4µM | i | 23.1µM | i | i | i
Cc1ccc(NC(=O)c2nc(S(=O)(=O)Cc3ccc(F)cc3)ncc2Cl)cc1C | 2.3µM | nt | 3.7µM | i | nt | nt
COc1ccc(-c2cc(C(=O)OCC(=O)N(C)C3CCS(=O)(=O)C3)c3ccccc3n2)cc1OC (centres undefined) | ? | i | ? | i | -62 | i
O=C(Nc1cc([N+](=O)[O-])c2[nH]c(=O)c3ccccc3c2c1)C(F)(F)F | 1.8µM | i | 0.29µM | nt | i | i
Cc1cc(C(=O)N/N=C/c2ccco2)c2ccccc2n1 | ? | i | ? | i | i | i
COc1ccccc1C(=O)C1CCCN(C(=O)c2ccccc2Cl)C1 (centres undefined) | ? | i | ? | i | i | i
O=[N+]([O-])c1ccc(N2CCN(C(=S)Nc3ccc(F)cc3)CC2)cc1 | 5.8µM | i | 5.17µM | i | i | i
COCCNC(=O)C1CCCN(C(=O)c2ccc(OC)c(F)c2)CC1 (centres undefined) | i | i | i | nt | i | i
COc1ccc(NC(=O)c2ccccc2SC)cc1OC | i | i | i | i | i | i
Cc1cc(NCC2CCCCC2)nc2ccccc12 | 23µM | i | ? | i | -100 | i
CCC(=O)N1CCN(c2c(Cl)cccc2[N+](=O)[O-])CC1 | ? | i | ? | i | i | i
Cn1cc(C(c2ccccc2OCC(=O)O)c2cn(C)c3ccccc23)c2ccccc21 | 16µM | ? | 12µM | nt | i | i
CCN(CC)S(=O)(=O)c1ccc(-c2nnc(SCC(=O)N3c4ccccc4CC3C)n2CC)cc1 (centres undefined) | 21µM | i | 15µM | i | i | i
CCc1cc(/C(Cc2csc(C)n2)=N/O)c(O)cc1O | 23µM | i | ? | i | i | i
CCSC(=O)N=Nc1ccc(O)cc1 | 12µM | i | 15µM | nt | i | i
O=C(COC(=O)C12CC3CC(CC(O)(C3)C1)C2)Nc1cccc(Br)c1 | i | i | ? | i | i | i
Cc1snc(S(=O)(=O)/C(C#N)=N/Nc2ccc(C(F)(F)F)cc2)c1C#N | i | i | i | i | i | i
SMILES | DT40 TDP1 no CPT | Six1-Eya2 blk | TDP1 cell CPT | TDP1 block | IL-1B inflam inh | CtBP-E1A blk
COc1cc(OC)cc(C(=O)NCCNc2nc3cc(C)cc(C)c3cc2C#N)c1 | 23.1µM | i | ? | nt | i | nt
COc1cccc(-c2cnc3c(NC=O)cc(-c4ccncc4)cn23)c1 | 4.6µM | i | 18µM | nt | i | i
O=C(c1ccc(Cl)c(Cl)c1)N1CCC(O)(CN2CCOCC2)CC1 | i | i | i | i | i | i
O=C(/C=C/c1cccc(Br)c1)NC1CCN(Cc2ccccc2)CC1 | 23µM | i | ? | nt | -78 | i
Cc1cccc(NC(=S)NNC(=O)c2ccc(O)cc2O)c1C | i | i | i | i | i | i
O=[N+]([O-])c1ccc(-c2nc(NCc3cccnc3)c3ccccc3n2)cc1 | i | i | i | nt | i | i
COc1cccc2cc(C(=O)N3CCCc4ccccc43)oc12 | ? | i | ? | i | i | i
